Measurements as given in the supplement of paper PMC11732987, “Enantioselective OTUD7B fragment discovery through chemoproteomics screening and high-throughput optimisation” (Communications Chemistry, 2025).

Assays:
Assay in all cases: log2 ratio of Biotin-Ahx-Ub-VS probe labelling (fragment/DMSO); higher = less target engagement (more negative = stronger competition), active = hit call of the paper (q ≤ 0.05, log2 ratio ≤ -1)
Conditions in all cases: compound concentration: 200 uM; treatment time: 3 h
USP34 = USP34 (UniProt Q70CQ2)
Outline: (§1)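 The table lists average log2 ratios of fragment over vehicle, from an unpaired t-test on global-median-normalised Spectronaut label-free quantities. Proteins with ≥2 unique peptides were used. Samples were HEK293T lysate (495 µg) treated in triplicate with fragment at 200 µM or vehicle for 3 h, then with Biotin-Ahx-Ub-VS (0.5 µM final) for 1 h, with labelled DUBs NeutrAvidin-enriched and run by diaPASEF LC-MS/MS.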

USP36 = molecular target: T1, USP36 (UniProt Q9P275)
T1 sequence (whole entry): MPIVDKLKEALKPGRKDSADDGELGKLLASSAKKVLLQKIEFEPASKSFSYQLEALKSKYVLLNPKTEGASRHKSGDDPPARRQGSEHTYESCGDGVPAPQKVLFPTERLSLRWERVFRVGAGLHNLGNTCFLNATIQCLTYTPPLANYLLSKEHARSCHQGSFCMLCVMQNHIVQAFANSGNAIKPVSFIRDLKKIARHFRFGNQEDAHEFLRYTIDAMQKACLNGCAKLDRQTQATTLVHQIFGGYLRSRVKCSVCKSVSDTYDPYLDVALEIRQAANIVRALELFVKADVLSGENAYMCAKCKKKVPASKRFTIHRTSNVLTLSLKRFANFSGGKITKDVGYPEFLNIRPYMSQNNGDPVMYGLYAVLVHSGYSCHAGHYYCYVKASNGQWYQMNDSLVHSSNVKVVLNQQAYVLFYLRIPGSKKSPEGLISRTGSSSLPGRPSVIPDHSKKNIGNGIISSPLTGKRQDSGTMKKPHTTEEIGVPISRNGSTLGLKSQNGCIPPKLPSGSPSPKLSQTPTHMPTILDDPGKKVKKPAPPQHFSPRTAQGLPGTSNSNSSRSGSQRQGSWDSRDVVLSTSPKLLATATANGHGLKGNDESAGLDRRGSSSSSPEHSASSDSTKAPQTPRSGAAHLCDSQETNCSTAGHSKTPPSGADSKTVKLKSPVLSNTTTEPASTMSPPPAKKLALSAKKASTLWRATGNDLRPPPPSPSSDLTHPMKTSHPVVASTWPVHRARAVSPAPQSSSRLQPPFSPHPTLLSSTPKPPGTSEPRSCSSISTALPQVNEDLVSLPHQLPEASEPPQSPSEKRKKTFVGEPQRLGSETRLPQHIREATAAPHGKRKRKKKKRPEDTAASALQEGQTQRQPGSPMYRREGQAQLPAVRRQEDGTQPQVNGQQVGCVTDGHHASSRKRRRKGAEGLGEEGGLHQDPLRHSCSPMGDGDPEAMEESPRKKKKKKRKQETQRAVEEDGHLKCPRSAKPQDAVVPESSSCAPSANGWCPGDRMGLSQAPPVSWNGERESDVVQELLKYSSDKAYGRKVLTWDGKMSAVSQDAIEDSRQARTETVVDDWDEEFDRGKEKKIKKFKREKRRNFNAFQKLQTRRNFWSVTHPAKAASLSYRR
Outline: as §1

USP38 = molecular target: T2, USP38 (UniProt Q8NB14)
T2 sequence (whole entry): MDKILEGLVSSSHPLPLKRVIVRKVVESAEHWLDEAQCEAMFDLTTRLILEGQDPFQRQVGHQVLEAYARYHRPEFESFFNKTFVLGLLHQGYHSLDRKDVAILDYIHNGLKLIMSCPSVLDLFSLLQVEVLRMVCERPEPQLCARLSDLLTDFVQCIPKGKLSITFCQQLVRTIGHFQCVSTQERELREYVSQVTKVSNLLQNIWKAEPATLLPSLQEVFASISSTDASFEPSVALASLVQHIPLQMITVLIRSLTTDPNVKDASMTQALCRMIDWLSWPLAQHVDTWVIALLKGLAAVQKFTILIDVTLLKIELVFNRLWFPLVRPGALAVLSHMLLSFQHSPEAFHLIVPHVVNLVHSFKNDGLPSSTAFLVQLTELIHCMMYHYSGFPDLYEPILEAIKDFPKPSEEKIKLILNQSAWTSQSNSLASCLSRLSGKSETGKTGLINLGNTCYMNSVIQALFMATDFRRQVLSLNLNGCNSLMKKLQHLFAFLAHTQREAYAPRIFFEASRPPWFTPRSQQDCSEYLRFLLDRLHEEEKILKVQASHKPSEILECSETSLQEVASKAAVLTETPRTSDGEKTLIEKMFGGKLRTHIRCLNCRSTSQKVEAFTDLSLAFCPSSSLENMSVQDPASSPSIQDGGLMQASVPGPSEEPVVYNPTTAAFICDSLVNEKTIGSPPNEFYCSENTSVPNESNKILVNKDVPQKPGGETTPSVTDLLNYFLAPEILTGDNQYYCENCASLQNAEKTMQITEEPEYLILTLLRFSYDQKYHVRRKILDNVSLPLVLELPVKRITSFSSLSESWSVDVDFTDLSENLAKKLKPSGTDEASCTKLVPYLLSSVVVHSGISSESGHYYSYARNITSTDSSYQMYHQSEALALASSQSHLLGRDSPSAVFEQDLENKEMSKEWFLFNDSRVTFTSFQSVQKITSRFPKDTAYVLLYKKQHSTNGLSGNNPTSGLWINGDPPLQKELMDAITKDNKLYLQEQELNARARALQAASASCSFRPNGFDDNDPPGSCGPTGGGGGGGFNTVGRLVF
Outline: as §1

USP39 = molecular target: T3, USP39 (UniProt Q53GS9)
T3 sequence (whole entry): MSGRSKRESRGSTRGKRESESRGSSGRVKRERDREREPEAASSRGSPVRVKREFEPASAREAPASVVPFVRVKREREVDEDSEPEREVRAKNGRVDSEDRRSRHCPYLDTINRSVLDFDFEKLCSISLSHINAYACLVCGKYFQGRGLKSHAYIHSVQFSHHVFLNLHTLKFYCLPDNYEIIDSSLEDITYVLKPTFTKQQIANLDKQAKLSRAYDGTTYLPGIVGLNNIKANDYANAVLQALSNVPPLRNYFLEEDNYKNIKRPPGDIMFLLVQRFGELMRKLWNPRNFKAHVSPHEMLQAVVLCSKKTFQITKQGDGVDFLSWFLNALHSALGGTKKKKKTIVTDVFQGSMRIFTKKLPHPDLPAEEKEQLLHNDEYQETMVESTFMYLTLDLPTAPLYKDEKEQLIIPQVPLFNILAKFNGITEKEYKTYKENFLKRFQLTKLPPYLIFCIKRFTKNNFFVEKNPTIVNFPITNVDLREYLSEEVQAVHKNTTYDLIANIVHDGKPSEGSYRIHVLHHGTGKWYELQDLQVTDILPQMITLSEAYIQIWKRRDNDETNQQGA
Outline: as §1

USP4 = molecular target: T4, USP4 (UniProt Q13107)
T4 sequence (whole entry): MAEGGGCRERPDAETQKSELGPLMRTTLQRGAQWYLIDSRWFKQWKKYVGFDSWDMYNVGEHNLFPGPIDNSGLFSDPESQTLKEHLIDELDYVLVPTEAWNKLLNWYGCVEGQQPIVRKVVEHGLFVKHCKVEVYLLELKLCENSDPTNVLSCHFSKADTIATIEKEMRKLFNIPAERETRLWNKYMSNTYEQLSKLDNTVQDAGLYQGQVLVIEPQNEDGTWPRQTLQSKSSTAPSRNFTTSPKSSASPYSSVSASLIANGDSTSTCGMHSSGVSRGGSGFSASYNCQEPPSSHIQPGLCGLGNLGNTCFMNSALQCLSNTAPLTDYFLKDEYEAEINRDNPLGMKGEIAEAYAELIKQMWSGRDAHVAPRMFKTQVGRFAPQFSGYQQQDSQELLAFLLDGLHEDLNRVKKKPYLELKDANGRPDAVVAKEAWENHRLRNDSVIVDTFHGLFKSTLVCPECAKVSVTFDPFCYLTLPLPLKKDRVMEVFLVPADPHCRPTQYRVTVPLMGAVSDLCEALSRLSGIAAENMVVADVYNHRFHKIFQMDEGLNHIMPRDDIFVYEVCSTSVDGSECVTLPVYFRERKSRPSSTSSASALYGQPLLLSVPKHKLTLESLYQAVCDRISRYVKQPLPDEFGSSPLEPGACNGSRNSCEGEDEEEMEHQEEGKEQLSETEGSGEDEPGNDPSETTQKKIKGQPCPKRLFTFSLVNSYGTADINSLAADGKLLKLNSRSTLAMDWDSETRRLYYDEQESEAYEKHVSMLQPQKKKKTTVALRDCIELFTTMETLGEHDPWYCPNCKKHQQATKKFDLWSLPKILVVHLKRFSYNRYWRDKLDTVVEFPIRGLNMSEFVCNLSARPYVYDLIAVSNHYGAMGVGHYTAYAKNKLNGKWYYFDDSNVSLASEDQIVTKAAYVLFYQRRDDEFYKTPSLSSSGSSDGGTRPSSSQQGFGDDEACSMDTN
Outline: as §1

Measured: log2 ratio of Biotin-Ahx-Ub-VS probe labelling

USP34, sequence (Q70CQ2 whole entry, the tested form may be a part): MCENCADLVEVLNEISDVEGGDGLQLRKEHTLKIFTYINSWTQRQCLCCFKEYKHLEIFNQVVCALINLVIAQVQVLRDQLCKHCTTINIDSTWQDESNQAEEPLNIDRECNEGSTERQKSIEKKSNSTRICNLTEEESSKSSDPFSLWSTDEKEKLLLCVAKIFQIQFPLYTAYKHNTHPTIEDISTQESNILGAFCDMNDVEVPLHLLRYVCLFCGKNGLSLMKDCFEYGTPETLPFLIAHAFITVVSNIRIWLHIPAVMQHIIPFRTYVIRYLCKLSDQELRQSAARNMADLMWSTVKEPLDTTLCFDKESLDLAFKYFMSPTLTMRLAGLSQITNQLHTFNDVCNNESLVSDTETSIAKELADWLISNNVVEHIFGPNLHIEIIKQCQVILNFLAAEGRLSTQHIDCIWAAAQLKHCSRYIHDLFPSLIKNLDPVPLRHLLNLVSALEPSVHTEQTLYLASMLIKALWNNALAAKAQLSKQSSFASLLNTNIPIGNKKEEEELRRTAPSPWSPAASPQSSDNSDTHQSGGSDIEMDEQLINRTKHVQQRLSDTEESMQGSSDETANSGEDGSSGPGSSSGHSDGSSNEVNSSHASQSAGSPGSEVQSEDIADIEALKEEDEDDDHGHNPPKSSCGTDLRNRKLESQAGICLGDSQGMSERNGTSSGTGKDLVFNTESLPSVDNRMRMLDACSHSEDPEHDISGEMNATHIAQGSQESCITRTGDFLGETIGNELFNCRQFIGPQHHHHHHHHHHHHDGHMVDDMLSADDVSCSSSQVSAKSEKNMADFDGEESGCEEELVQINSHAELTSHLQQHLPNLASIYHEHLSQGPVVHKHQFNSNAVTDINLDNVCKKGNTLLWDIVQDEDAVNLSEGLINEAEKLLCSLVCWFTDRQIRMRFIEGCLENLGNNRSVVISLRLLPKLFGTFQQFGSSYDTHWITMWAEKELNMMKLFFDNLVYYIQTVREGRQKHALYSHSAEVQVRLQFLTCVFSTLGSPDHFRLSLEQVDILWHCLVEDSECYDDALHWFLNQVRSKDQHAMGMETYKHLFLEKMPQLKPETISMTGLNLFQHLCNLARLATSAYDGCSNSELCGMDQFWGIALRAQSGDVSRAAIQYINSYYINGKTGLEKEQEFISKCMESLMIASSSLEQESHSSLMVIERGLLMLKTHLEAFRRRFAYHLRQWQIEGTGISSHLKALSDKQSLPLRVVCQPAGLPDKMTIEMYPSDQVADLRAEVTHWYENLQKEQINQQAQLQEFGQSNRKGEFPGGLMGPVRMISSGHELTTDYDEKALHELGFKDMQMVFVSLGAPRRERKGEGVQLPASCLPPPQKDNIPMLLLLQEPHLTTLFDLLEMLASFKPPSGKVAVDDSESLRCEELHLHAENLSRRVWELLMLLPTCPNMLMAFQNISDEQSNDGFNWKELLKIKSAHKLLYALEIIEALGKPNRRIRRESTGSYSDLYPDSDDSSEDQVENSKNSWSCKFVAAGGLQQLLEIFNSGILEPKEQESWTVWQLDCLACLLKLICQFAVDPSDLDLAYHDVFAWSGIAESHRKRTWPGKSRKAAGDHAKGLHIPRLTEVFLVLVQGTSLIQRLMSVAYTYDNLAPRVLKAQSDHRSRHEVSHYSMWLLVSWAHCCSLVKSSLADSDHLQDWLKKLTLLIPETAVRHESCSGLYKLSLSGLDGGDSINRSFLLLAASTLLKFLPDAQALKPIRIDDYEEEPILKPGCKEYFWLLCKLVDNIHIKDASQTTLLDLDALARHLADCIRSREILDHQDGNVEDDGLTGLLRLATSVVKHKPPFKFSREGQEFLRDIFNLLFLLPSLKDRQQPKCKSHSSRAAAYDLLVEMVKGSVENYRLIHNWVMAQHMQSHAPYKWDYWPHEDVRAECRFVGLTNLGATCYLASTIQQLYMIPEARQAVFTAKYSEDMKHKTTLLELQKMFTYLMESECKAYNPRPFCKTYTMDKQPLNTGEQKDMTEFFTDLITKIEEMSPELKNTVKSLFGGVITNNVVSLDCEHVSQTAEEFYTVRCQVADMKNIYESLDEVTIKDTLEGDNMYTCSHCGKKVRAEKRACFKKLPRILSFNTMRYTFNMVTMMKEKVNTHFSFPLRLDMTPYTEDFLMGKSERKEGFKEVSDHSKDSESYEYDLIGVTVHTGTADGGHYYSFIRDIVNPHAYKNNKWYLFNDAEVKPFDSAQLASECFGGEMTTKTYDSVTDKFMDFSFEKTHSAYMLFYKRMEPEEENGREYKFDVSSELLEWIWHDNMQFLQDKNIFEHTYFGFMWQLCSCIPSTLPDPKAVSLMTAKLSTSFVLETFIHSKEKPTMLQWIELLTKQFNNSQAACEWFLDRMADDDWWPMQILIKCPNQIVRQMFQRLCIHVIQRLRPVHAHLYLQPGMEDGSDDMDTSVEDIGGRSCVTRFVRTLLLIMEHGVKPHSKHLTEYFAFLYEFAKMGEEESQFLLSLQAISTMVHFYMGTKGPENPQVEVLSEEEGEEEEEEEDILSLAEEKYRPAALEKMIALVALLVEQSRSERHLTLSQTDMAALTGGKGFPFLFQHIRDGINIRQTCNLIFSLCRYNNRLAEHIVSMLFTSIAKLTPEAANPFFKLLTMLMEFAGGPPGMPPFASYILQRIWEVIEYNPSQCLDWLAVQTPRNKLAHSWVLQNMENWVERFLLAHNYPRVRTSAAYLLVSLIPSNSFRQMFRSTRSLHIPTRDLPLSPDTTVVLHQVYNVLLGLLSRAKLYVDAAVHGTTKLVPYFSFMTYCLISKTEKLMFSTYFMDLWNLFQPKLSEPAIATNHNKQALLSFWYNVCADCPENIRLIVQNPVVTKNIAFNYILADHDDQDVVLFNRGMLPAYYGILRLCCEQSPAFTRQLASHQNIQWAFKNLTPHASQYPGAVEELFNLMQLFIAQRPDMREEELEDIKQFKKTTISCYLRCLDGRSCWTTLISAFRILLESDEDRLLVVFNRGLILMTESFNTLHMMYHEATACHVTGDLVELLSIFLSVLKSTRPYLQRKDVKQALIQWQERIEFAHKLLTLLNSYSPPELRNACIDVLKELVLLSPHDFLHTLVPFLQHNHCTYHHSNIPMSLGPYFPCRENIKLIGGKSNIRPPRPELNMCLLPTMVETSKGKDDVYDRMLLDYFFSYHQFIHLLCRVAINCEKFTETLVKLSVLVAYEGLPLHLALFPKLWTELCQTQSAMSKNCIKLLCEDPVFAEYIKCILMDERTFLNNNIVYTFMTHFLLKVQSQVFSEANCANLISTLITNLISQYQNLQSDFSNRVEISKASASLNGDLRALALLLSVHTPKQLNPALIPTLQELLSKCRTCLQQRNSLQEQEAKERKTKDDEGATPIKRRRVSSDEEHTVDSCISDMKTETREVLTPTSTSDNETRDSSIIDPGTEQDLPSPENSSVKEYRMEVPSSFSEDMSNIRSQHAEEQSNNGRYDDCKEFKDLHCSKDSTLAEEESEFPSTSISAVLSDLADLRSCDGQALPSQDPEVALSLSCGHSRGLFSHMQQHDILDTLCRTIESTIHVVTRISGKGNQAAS

CC1CN(c2ccc(NC(=O)CCl)cc2)CC(C)O1 (stereo not given)
inactive: USP34 -0.087 | USP36 -0.162 | USP38 0.0369 | USP39 0.216 | USP4 -0.104
